Screening data (PubChem BioAssay)
Sampled rows, rich in hits. Any-hit rate of the full collection: about 21%.
ELG1 DNA repair: inhibitors of ELG1-dependent DNA repair in HEK293T cells | HEK293T ELG1-luciferase reporter, luminescence, 16 h; DNA damage induced by 5-fluorouridine | Potency, µM (series often up to 46.1 µM), for inactives: top-dose activity change, negative = inhibition, usual class: inhibitors | 330,000 compounds, 2.3% hits | AID 504467; note: potency is the fitted concentration of half-maximal effect; nearly all actives have a fitted effect of over 55% in size
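Overnight (16 hr) co-exposure of 2,000 cells/well to 5-fluorouridine and compound at 37 °C preceded detection. Luciferase was quantified via ONE-Glo luminescence; loss of signal denotes inhibition.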
DT40 TDP1 no CPT: qHTS for Inhibitors of human tyrosyl-DNA phosphodiesterase 1 (TDP1): qHTS in cells in absence of CPT; DT40 Tdp1-/- hTDP1 cells, no CPT, ATP luminescence, 48 h; Potency, µM (series often up to 46.2 µM), without a hit: at the highest dose activity change, negative = growth inhibition, usual class: inhibitors; 420,000 compounds, 15% hits; AID 686978, 2013; note: potency is the fitted concentration of half-maximal effect; nearly all actives have a fitted effect of over 55% in size
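Camptothecin absent (DMSO only). Human TDP1-complemented DT40 knockout cells, 400 cells/well, 37 °C for minimum 48 hr; ATP measured via CellTiter-Glo, 30 min dark incubation, luminescence.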
IL1B secr inh: inhibitors of inflammasome signaling (IL-1 beta secretion) | THP-1 LPS/ATP IL-1B secretion, AlphaLISA, 16 h; hits give low values | activity change, % at 57.5 µM | 360,000 compounds, 4.7% hits; in the data active = activity change below about -50%; inconclusive = mostly about -30% to -49%
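Secreted IL-1B measured by AlphaLISA bead assay after 16 h compound exposure of THP-1 cells; compounds (final up to 57.5 uM) added 1 h before LPS (250 ng/mL) and ATP (1.25 mM) stimulation; lower signal means less secretion.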
TDP1 cell CPT: DT40-hTDP1 cell growth loss with CPT | 420,000 compounds, 12% hits | Potency, µM (highest dose often 46.2 µM), inactives show top-dose activity change, negative = growth inhibition, usual class: inhibitors | chicken DT40 Tdp1-/-;hTDP1 cells + 20 nM CPT, ATP luminescence, 48 h; note: potency is the fitted concentration of half-maximal effect; nearly all actives have a fitted effect of over 55% in size
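Chicken DT40 Tdp1-/- cells stably complemented with human TDP1 were seeded at 400 cells/well in medium containing 20 nM camptothecin, exposed to pin-transferred compounds, and grown at 37 °C for at least 48 hr. Viability was read as ATP luminescence.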
VP16 counter: Gal4-VP16 reporter inhibition counter-screen; 310,000 compounds, 3.5% hits; Drosophila S2 Gal4-VP16 UAS-luciferase, luminescence, 20 h; AID 2546; Potency, µM (doses to about 53.6 µM), inactives show at the highest dose activity, negative = inhibition, usual class: inhibitors;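 note: Gal4-VP16 expression switched on by copper sulfate through the metallothionein promoter; potency is the fitted concentration of half-maximal effect; nearly all actives have a fitted effect of over 50% in size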
RORgamma inh: inhibitors of mouse ROR gamma transcriptional activity. P51450. Drosophila S2 Gal4-RORgamma UAS-luciferase reporter, 20 h. Potency, µM (highest dose often 53.6 µM), for the others: top-dose activity change, negative = inhibition, hits mostly inhibitors. 310,000 compounds, 5.4% hits. AID 2551; note: potency is the fitted concentration of half-maximal effect; nearly all actives have a fitted effect of over 60% in size
Target sequence (P51450 whole entry, looked up, the tested form may be a part): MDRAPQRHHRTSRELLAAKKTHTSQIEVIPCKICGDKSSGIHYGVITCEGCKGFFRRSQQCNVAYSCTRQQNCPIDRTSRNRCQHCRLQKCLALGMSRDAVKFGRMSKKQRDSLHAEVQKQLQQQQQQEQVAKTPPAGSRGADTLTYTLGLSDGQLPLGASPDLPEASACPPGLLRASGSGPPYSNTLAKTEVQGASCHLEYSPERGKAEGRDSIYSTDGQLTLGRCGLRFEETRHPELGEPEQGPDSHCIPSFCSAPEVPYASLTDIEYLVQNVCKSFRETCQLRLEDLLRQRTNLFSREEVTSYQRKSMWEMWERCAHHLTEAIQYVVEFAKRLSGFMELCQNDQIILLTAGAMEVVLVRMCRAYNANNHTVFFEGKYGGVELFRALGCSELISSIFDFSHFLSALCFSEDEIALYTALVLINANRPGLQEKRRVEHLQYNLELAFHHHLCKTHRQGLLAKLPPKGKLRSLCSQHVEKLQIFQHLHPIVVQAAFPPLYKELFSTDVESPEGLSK
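Drosophila S2 cells stably expressing Gal4-DBD/mouse RORγ fusion under metallothionein promoter plus UAS-luciferase; compound 1 h, then 700 uM CuSO4 induction for 20 h at ambient temperature; inhibition read as reduced luminescence.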
* marks the source's active call; other numbers are inactive results; ? = inconclusive; . = no result given; [ ] = another dose, or the depositor's remark. Unless noted, calls come from the whole dose curve; as a rule, active = well fitted curve in the direction sought with a large enough effect; inconclusive = small, poorly fitted or top-dose-only effect, or another doubt; inactive = no such curve, though single readings can be large; an effect the other way counts as inactive or inconclusive. % is set by controls: 0 for no effect and ±100 for the full control effect.

SMILES | ELG1 DNA repair | DT40 TDP1 no CPT | IL1B secr inh | TDP1 cell CPT | VP16 counter | RORgamma inh
COC(=O)c1cc(CNC(=O)c2ccccc2)cc(NC(=O)c2ccccc2OC)c1 | . | ? | . | 1%[9.04 µM] | . | .
COc1ccc(-c2nc(SCC(=O)Nc3ccc4c(c3)OCCO4)c(-c3ccc(F)cc3)[nH]2)cc1OC | . | 21µM* | . | ? | . | .
O=C(O)c1ccccc1C(=O)Nc1cc(-c2ccccc2)[nH]n1 | 19% | -13% | 0 | 12% | -2% | 3%
c1cncc(-c2nccc(-n3ccnc3)n2)c1 | . | -25% | . | -7% | -5% | 0%
O=C(COc1ccccc1)Nc1nccs1 | ? | -6% | -3 | -2% | ? | 13µM*
COC(=O)c1nc(NNC(=O)c2ccccc2)sc1-c1ccccc1 | ? | 7% | -14 | 11% | -26% | 14µM*
Cc1cc(CNC(=O)[C@H](C)[C@H]2C[C@]2(C)[C@H](NC(=O)OCc2ccccc2)c2ccccc2)nn1C | . | . | . | . | -8% | -2%
CC(C)(C)OC(=O)C[C@H]1C/C=C\C[C@@H](CC(=O)N(CCO)Cc2ccccc2)C(=O)N[C@@H](c2ccccc2)COC1=O | ? | ? | -4 | ? | . | .
CC1C2CCC3C4CC=C5CC(N(C)C)CC[C@@]5(C)C4CC[C@@]32CN1C (stereo not given in full) | . | . | . | . | -1% | -2%
CC1C(=O)Nc2ccc(S(=O)(=O)N3CCCCC3)cc2NC1=O (stereo not given) | . | ? | . | -13% | . | .
O=C(NCCC1CCCCN1S(=O)(=O)c1ccccc1)C(=O)NCc1ccc(F)cc1 (stereo not given) | ? | 18µM* | -25 | ? | . | .
O=C(COc1ccc(Cl)cc1)Nc1nnc(-c2ccco2)o1 | -19% | 10% | 22 | 10% | ? | 11µM*
CC(=O)N1C2(C=CC1(C)C(=O)NCCN1CCOCC1)CCCCC2 (stereo not given) | . | . | . | . | 7% | 6%
Cc1c(C(=O)NC2CCCc3ccccc32)oc2ccc(S(=O)(=O)N3CCOCC3)cc12 (stereo not given) | -14% | ? | 34 | ? | -9% | 0%
Fc1ccc(NC(=S)N2CCOCC2)cc1Cl | 2% | 12% | 17 | -15% | 4% | -18%
Cc1ccc(CSC2=Nc3ccccc3C3=NC(CC(=O)NCc4cccs4)C(=O)N23)c(C)c1 (stereo not given) | . | 21µM* | . | 15µM* | . | .
Cc1cccc(NC(=O)COc2cccc3c2CCNC3=O)c1 | . | 3% | 7 | ? | . | .
COc1ccc(NCC(=O)Nc2ccc(Br)cc2F)c(OC)c1 | -15% | 13µM* | ? | ? | 5% | 42%
Cc1ccc(-c2nnc(Nc3cccc(Br)c3)c3ccccc23)cc1S(=O)(=O)N1CCCCC1 | . | -24% | . | -25% | . | .
COC(=O)c1sc2ccccc2c1-n1cccc1C(=O)C(=O)Nc1ccc(F)cc1 | 15µM* | -26% | -2 | 14% | -25% | 19%
CN(C)S(=O)(=O)N1CCC(Oc2cccc(C(=O)NC3CCCCCC3)c2)CC1 | 16µM* | 15µM* | 1 | 18µM* | ? | 42%
COc1ccc(N(CC(=O)NCCSC2CCCCC2)S(=O)(=O)c2ccc(C)cc2)cc1 | ? | 23µM* | -4 | -88% | -2% | -1%
Cn1c(-c2ccccn2)[n+](C)c2ccccc21 | 9% | 17% | 32 | -10% | -4% | 3%
Cc1cn2nc(N)c3ccccc3c2n1 | -21% | 18% | 5 | 1% | -8% | -33%
CCn1c(CNC(=O)C2CCCCC2)cc2cc(C)ccc21 | 3% | ? | 15 | 17% | -3% | -18%
SMILES | ELG1 DNA repair | DT40 TDP1 no CPT | IL1B secr inh | TDP1 cell CPT | VP16 counter | RORgamma inh
COc1ccc(NC(=O)CCOc2ccc(C)cc2)cc1S(=O)(=O)N1CCCCC1 | ? | ? | -12 | ? | . | .
Cc1cc(C)c(S(=O)(=O)N2CCCCC2)cc1N(C)S(=O)(=O)c1ccc(Cl)cc1 | ? | 16µM* | ? | 23µM* | 1%[0.365 µM] | 36%
CC1CCN(C(=O)CCC(=O)Nc2ccc([N+](=O)[O-])cc2)CC1 | . | -12% | 6 | -3% | . | .
O=C(Cn1c(=O)c2sccc2n(CC(=O)Nc2ccc(Cl)cc2Cl)c1=O)NCCc1ccccc1 | . | -18% | . | ? | . | .
Cc1cccc(CNc2cc(-c3ccc(C(=O)N(C)C)cc3)ncn2)c1 | . | -15% | . | -21% | -10% | 19%
c1ccc(CNc2nc(-c3ccc4c(c3)OCO4)nc3ccccc23)cc1 | . | ? | . | -3% | -7% | 7%
COc1ccc(S(=O)(=O)N2CCC(C(=O)Nc3ccc(F)cc3)CC2)c2cccnc12 | ? | ? | ? | 10% | ? | -9%
CCc1ccc(S(=O)(=O)Nc2cccc(-c3ccc(OC)nn3)c2)s1 | . | 9.2µM* | . | 12µM* | . | .
CCCOC(=O)C1=C(C)N(C)C(=O)NC1c1cc2c(cc1[N+](=O)[O-])OCO2 (stereo not given) | 1% | ? | 6 | ? | 24% | 3%
c1csc(-c2nc3nc4ccccc4nc3n2Cc2ccc3c(c2)OCO3)c1 | ? | ? | ? | 18µM* | -6% | ?
COc1cc(NC(=S)Nc2cccc(C)n2)cc(OC)c1OC | -17% | ? | -18 | -14% | 8.9µM* | 2.5µM*
O=C(COC(=O)Cn1cnc2ccccc2c1=O)Nc1ccccc1OC(F)F | -4% | -25% | -2 | ? | . | .
CCOc1ccccc1-n1nnc(S(=O)(=O)c2ccc(C)cc2)c1N | . | 12µM* | . | ? | . | .
O=C(Cn1c(=O)n(-c2ccc(F)c(Cl)c2)c(=O)c2sc3ccccc3c21)NC1CCCC1 | . | -7% | . | -3% | . | .
O=S(=O)(c1ccc(-c2csc(=Nc3ccc(OC(F)(F)Cl)cc3)n2CCCO)cc1)N1CCCC1 | . | 2.3µM* | . | 2.9µM* | . | .
CC(C)(C)c1ccc(CSc2nc(N)cc(=O)[nH]2)cc1 | ? | 18µM* | -2 | 23µM* | 7.9µM* | -45%
Cc1ccc(S(=O)(=O)Nc2cccc3c2O[C@H](CN(C)Cc2ccccc2)[C@@H](C)CN([C@H](C)CO)C3=O)cc1 | ? | 16µM* | -7 | ? | . | .
CCOC(=O)N1CCC2(CC1)OC(=O)C(C)=C2C(=O)NCc1ccccc1OC | . | ? | . | -33% | . | .
CC(C)n1c(SCC(=O)Nc2nc3c(s2)CCCC3)nc2c1c(=O)n(C)c(=O)n2C | 18µM* | 2.9µM* | ? | 12µM* | -5% | ?
COc1ccc(N2CCN(c3n[nH]c(N)n3)CC2)cc1 | ? | -29% | -3 | -12% | -17%[10 µM] | 2%
